From the supplement of paper PMC9694430

Experiments:
Assay in all cases: thermal shift delta Tm vs DMSO control; higher = stronger stabilization (binding)
Details in all cases: 12.5 µM; protein concentration 2 µM
LOC_OS02G45750-cb003 = test system: LOC_OS02G45750-cb003
Method in brief: (§1)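 Rice kinase domain constructs were expressed in E. coli, purified, and tested by differential scanning fluorimetry with compound added in DMSO. Each well of a 96-well plate held 19.5 μl of 2 μM kinase in 100 mM potassium phosphate pH 7.5, 150 mM NaCl, 10% glycerol and 5 × SYPRO Orange, and fluorescence was read from 25°C to 95°C at 0.05°C/s. The melting temperature shift is the mean of triplicates, taken against protein with DMSO alone after Boltzmann fitting.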

LOC_OS02G54510-cb004 = test system: LOC_OS02G54510-cb004
Method in brief: as §1

LOC_OS03G04050-cb001 = test system: LOC_OS03G04050-cb001
Method in brief: as §1

LOC_OS03G12390-cb001 = test system: LOC_OS03G12390-cb001
Method in brief: as §1

LOC_OS03G27990-cb004 = test system: LOC_OS03G27990-cb004
Method in brief: as §1

LOC_OS03G50450-cb001 = test system: LOC_OS03G50450-cb001
Method in brief: as §1

LOC_OS03G50810-cb003 = test system: LOC_OS03G50810-cb003
Method in brief: as §1

LOC_OS04G35114-cb001 = test system: LOC_OS04G35114-cb001
Method in brief: as §1

LOC_OS04G38480-cb003 = test system: T1, LOC_OS04G38480-cb003
T1 sequence (whole entry): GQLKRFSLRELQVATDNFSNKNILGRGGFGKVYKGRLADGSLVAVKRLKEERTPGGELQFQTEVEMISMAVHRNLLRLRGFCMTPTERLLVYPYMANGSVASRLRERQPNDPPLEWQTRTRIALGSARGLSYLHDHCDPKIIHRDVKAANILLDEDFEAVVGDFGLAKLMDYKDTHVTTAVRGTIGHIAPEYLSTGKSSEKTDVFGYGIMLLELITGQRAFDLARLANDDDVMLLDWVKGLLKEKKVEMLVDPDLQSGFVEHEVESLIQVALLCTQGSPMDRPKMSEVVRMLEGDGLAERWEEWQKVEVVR
Method in brief: as §1

LOC_OS04G41100-cb001 = test system: T2, LOC_OS04G41100-cb001
T2 sequence (whole entry): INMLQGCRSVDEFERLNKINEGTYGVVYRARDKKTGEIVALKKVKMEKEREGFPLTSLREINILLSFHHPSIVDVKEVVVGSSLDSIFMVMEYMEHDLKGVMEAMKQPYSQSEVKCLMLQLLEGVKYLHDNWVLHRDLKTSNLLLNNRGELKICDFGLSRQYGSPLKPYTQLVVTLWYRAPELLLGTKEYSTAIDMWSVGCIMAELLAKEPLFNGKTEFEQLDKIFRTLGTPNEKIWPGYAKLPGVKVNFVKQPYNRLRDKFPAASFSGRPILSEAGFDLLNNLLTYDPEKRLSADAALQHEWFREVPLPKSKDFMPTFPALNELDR
Method in brief: as §1

LOC_OS04G57630-cb004 = test system: LOC_OS04G57630-cb004
Method in brief: as §1

LOC_OS05G07850-cb002 = test system: LOC_OS05G07850-cb002
Method in brief: as §1

LOC_OS05G16824-cb004 = test system: LOC_OS05G16824-cb004
Method in brief: as §1

LOC_OS05G28520-cb001 = test system: LOC_OS05G28520-cb001
Method in brief: as §1

LOC_OS05G30820-cb001 = test system: LOC_OS05G30820-cb001
Method in brief: as §1

LOC_OS05G43570-cb004 = test system: LOC_OS05G43570-cb004
Method in brief: as §1

LOC_OS06G16330-cb003 = test system: LOC_OS06G16330-cb003
Method in brief: as §1

LOC_OS06G22820-cb001 = test system: T3, LOC_OS06G22820-cb001
T3 sequence (whole entry): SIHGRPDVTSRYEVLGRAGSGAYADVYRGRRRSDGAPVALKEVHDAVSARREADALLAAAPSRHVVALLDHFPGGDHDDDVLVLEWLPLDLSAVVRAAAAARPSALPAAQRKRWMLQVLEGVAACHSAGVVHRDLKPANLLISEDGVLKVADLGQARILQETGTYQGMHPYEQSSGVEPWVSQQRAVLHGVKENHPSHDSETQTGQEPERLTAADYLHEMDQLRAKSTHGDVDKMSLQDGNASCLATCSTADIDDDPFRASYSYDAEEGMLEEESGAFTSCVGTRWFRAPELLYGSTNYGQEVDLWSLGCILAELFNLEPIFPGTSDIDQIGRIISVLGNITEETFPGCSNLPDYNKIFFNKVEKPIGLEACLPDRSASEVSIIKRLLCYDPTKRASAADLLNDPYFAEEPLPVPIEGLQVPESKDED
Method in brief: as §1

LOC_OS07G06570-cb004 = test system: LOC_OS07G06570-cb004
Method in brief: as §1

LOC_OS07G07230-cb001 = test system: LOC_OS07G07230-cb001
Method in brief: as §1

LOC_OS06G16330-cb003, sequence (as listed by the source): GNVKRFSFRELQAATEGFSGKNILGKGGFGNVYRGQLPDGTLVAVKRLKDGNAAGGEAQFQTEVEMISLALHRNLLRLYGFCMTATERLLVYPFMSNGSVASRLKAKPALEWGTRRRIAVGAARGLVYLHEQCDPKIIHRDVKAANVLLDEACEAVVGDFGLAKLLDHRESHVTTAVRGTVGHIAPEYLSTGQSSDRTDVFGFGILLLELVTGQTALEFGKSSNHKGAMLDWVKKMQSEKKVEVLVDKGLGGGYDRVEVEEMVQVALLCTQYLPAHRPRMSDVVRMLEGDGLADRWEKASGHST

Compound	thermal shift delta Tm (LOC_OS02G45750-cb003)	thermal shift delta Tm (LOC_OS02G54510-cb004)	thermal shift delta Tm (LOC_OS03G04050-cb001)	thermal shift delta Tm (LOC_OS03G12390-cb001)	thermal shift delta Tm (LOC_OS03G27990-cb004)	thermal shift delta Tm (LOC_OS03G50450-cb001)	thermal shift delta Tm (LOC_OS03G50810-cb003)	thermal shift delta Tm (LOC_OS04G35114-cb001)	thermal shift delta Tm (LOC_OS04G38480-cb003)	thermal shift delta Tm (LOC_OS04G41100-cb001)	thermal shift delta Tm (LOC_OS04G57630-cb004)	thermal shift delta Tm (LOC_OS05G07850-cb002)	thermal shift delta Tm (LOC_OS05G16824-cb004)	thermal shift delta Tm (LOC_OS05G28520-cb001)	thermal shift delta Tm (LOC_OS05G30820-cb001)	thermal shift delta Tm (LOC_OS05G43570-cb004)	thermal shift delta Tm (LOC_OS06G16330-cb003)	thermal shift delta Tm (LOC_OS06G22820-cb001)	thermal shift delta Tm (LOC_OS07G06570-cb004)	thermal shift delta Tm (LOC_OS07G07230-cb001)
N#C/C(=C\c1ccc(O)c(O)c1)C(=O)NCc1ccccc1 [AG-490 (Tyrphostin B42)]	0.05 °C	0.41 °C	0.78 °C	0.12 °C	0.27 °C	-0.29 °C	0.09 °C	-0.45 °C	0.47 °C	0.43 °C	-1.22 °C	-1.56 °C	-18.1 °C	1.95 °C	0.64 °C	0.9 °C	-0.03 °C	1 °C	2.29 °C	0.61 °C
CCCCCCCCCCCCCCCCCCOP(=O)([O-])OC1CC[N+](C)(C)CC1 [Perifosine (KRX-0401)]	-1.3 °C	-1.77 °C	-3.06 °C	-3.5 °C	-2.47 °C	-2.45 °C	-1.54 °C	-3.56 °C	-0.3 °C	-0.69 °C	-0.56 °C	-0.07 °C		-1.23 °C	-0.15 °C	-0.61 °C		0.39 °C	-2.82 °C	-2.65 °C
CC(C)(C)c1ccc(S(=O)(=O)/C=C/C#N)cc1	-0.34 °C	1.26 °C	0.18 °C	-0.99 °C	-0.83 °C	0.05 °C	-1.59 °C	-1.78 °C	1.74 °C	-0.39 °C	0.92 °C	0.97 °C		-0.58 °C	-0.04 °C	0.04 °C	0.83 °C	-0.39 °C	0.39 °C	-0.18 °C
O=C(O)c1cc(O)c2c(c1)[C@@H]([C@H]1c3cc(C(=O)O)cc(O)c3C(=O)c3c(O[C@@H]4O[C@H](CO)[C@@H](O)[C@H](O)[C@H]4O)cccc31)c1cccc(O[C@@H]3O[C@H](CO)[C@@H](O)[C@H](O)[C@H]3O)c1C2=O [Sennoside B]	0.1 °C	-0.47 °C	1.23 °C	0.74 °C	0.89 °C	0.17 °C	1.04 °C	0.32 °C	3.9 °C	0.24 °C	-0.43 °C	-1.7 °C		2.58 °C	0.73 °C	1.55 °C	-0.98 °C	1.61 °C	4.56 °C	-0.03 °C
O=c1ccc2ccc(O)c(O)c2o1 [Daphnetin]	1.1 °C	0.54 °C	0.75 °C	-0.23 °C	0.69 °C	1.08 °C	0.83 °C	0.8 °C	1.96 °C	0.36 °C	0.17 °C	0.01 °C	-3.57 °C	0.77 °C	0.79 °C	0.83 °C	0.25 °C	0.83 °C	1.31 °C	-0.12 °C
